Compounds without any hit were thinned out: in the full panel of roughly 79,000, 15% have a hit. Activity calls are given as the source filed them. Cut-off read from the data, not from the text of the source: active = growth inhibition above about 70%; inactive = the rest.
Experiments:
[1] = NCI Yeast Anticancer Drug Screen. Data for the rad52 strain (AID 147);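 note: 0% = growth of vehicle-treated control cultures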; conditions: S. cerevisiae rad52 mutant growth inhibition, active compounds read high
Summary of the method: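 DNA repair-defective yeast; compound exposure; growth scored against vehicle controls.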

[2] = NCI Yeast Anticancer Drug Screen. Data for the wt1 strain (AID 149);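 note: 0% = growth of vehicle-treated wt1 cultures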; conditions: S. cerevisiae wt1 strain (SPY 50644) growth inhibition, active compounds read high
Summary of the method: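 Using yeast strain wt1, compound-induced growth inhibition was determined against vehicle-treated cultures.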

[3] = NCI Yeast Anticancer Drug Screen. Data for the rad50EPP+ strain (AID 151);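 note: 0% = growth of vehicle-treated control cultures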; conditions: S. cerevisiae rad50 mutant strain, active compounds read high
Summary of the method: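 rad50EPP+ yeast treated with test compounds. Readout: growth vs vehicle control.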

[4] = NCI Yeast Anticancer Drug Screen. Data for the mgt1 strain (AID 153); conditions: S. cerevisiae mgt1 mutant growth inhibition, active compounds read high
Summary of the method: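 Growth inhibition relative to vehicle controls was scored for the mgt1 yeast strain after compound exposure.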

[5] = NCI Yeast Anticancer Drug Screen. Data for the rad50 strain (AID 155);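 note: 0% = growth of vehicle-only cultures of the same strain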; conditions: S. cerevisiae rad50 strain growth inhibition, active compounds read high
Summary of the method: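 Relative growth inhibition (compound vs vehicle) was measured in yeast with a defined repair-gene alteration.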

[6] = NCI Yeast Anticancer Drug Screen. Data for the mec2-1 strain (AID 157); conditions: S. cerevisiae mec2-1 strain, active compounds read high
Summary of the method: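 Growth inhibition is read against vehicle-treated controls after compound exposure of the mec2-1 yeast strain, which is defective in DNA damage repair or cell cycle control.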

[7] = NCI Yeast Anticancer Drug Screen. Data for the rad14 strain (AID 159);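 note: 0% = growth of vehicle-treated control cultures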; conditions: S. cerevisiae rad14 strain growth inhibition, active compounds read high
Summary of the method: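 Screen for anticancer potential: a yeast strain altered in DNA damage repair is grown with compound, and reduced growth is quantified against vehicle controls.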

[8] = NCI Yeast Anticancer Drug Screen. Data for the sgs1 mgt1 strain (AID 161);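 note: 0% = growth of cultures given vehicle only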; conditions: S. cerevisiae sgs1 mgt1 strain, active compounds read high
Summary of the method: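 Compounds are added to genetically altered yeast, and growth is compared with cultures given vehicle alone to give percent inhibition.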

[9] = NCI Yeast Anticancer Drug Screen. Data for the CLN2oe strain (AID 163);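 note: 0% = growth of vehicle-only control cultures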; conditions: S. cerevisiae CLN2oe strain, active compounds read high
Summary of the method: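 Compound-treated yeast; growth vs vehicle ctrl = % inhibition. Genetically altered strain (cell-cycle control).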

[10] = NCI Yeast Anticancer Drug Screen. Data for the cln2 rad14 strain (AID 165);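 note: 0% = growth equal to vehicle treated cultures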; conditions: S. cerevisiae cln2 rad14 strain, active compounds read high
Summary of the method: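 Growth inhibition, relative to vehicle-treated controls, is the read-out. The test organism is a yeast strain with defined genetic alterations, cln2 rad14.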

[11] = NCI Yeast Anticancer Drug Screen. Data for the bub3 strain (AID 167); conditions: S. cerevisiae bub3 mutant strain, active compounds read high
Summary of the method: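 Screening used yeast with an engineered genetic alteration affecting cell cycle control. Compound-exposed cultures were compared with vehicle cultures, and reduced growth was taken as inhibition.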

[12] = NCI Yeast Anticancer Drug Screen. Data for the wt2 strain (AID 169);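 note: 0% = growth of vehicle-treated yeast cultures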; conditions: S. cerevisiae wt2 strain growth inhibition, active compounds read high
Summary of the method: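 Compound exposure of yeast; growth compared with vehicle controls; inhibition reported.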

[13] = NCI Yeast Anticancer Drug Screen. Data for the mlh1 strain (AID 171);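 note: 0% = growth of vehicle-treated control cultures of the same strain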; conditions: S. cerevisiae mlh1 strain growth inhibition, active compounds read high
Summary of the method: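 Compounds are applied to a genetically altered yeast strain, and its growth is compared with that of vehicle-treated cultures to give percent inhibition.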

[14] = NCI Yeast Anticancer Drug Screen. Data for the sgs1 strain (AID 173);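 note: 0% = growth of vehicle-only control cultures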; conditions: S. cerevisiae sgs1 mutant, active compounds read high
Summary of the method: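 Compounds applied to genetically altered yeast; growth compared with vehicle-treated cultures to give % inhibition.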

[15] = NCI Yeast Anticancer Drug Screen. Data for the mlh1 rad18 strain (AID 175); conditions: S. cerevisiae mlh1 rad18 strain growth inhibition, active compounds read high
Summary of the method: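 Cells of a genetically altered yeast strain, deficient in DNA damage repair, were treated with compound. Their growth was then compared with that of vehicle-treated cultures to give inhibition.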

[16] = NCI Yeast Anticancer Drug Screen. Data for the rad18 strain (AID 177); conditions: S. cerevisiae rad18 mutant growth inhibition, active compounds read high
Summary of the method: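 Compounds are applied to a repair-deficient yeast strain, and growth is compared with that of vehicle-treated cultures to give percent inhibition.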

[17] = at 5.0 µM (retest, dose inferred, filed as 0.5)
[18] = at 50.0 µM (retest, dose inferred, filed as 5.0)

Measured: growth inhibition

CC(=O)ON=C1C=CC(=C(C#N)c2ccc(Cl)cc2)C=C1
active: [3]; at 33.0 µM 91% | [3]; at 100.0 µM 96% | [4]; at 100.0 µM 77% | [5]; [18] 97% | [5]; at 50.0 µM 99.4% | [6]; [18] 99% | [6]; at 50.0 µM 99% | [7]; at 100.0 µM 98% | [8]; [18] 99% | [8]; at 50.0 µM 99.5% | [10]; [18] 98% | [10]; at 50.0 µM 77.1% | [11]; [18] 75% | [12]; at 100.0 µM 86% | [13]; at 100.0 µM 74% | [14]; at 100.0 µM 95% | [15]; [18] 97% | [15]; at 50.0 µM 98.5%
inactive: [1]; at 1.2 µM 1% | [1]; at 3.7 µM -1% | [1]; at 11.0 µM 1% | [1]; at 33.0 µM 22% | [1]; at 100.0 µM 69% | [2]; at 1.2 µM 0% | [2]; at 3.7 µM 0% | [2]; at 11.0 µM 4% | [2]; at 33.0 µM 10% | [2]; at 100.0 µM 61% | [3]; at 1.2 µM 19% | [3]; at 3.7 µM 38% | [3]; at 11.0 µM 64% | [4]; at 1.2 µM 0% | [4]; at 3.7 µM 2% | [4]; at 11.0 µM 4% | [4]; at 33.0 µM 42% | [5]; at 1.2 µM 0% | [5]; at 3.7 µM -3% | [5]; [17] 25% | [5]; at 11.0 µM -1% | [5]; at 33.0 µM 9% | [5]; at 100.0 µM 59% | [6]; at 1.2 µM -1% | [6]; at 3.7 µM 0% | [6]; [17] 11% | [6]; at 11.0 µM 1% | [6]; at 33.0 µM 19% | [6]; at 100.0 µM 59% | [7]; at 1.2 µM -3% | [7]; at 3.7 µM -4% | [7]; at 11.0 µM -1% | [7]; at 33.0 µM 22% | [8]; [17] 41% | [9]; at 1.2 µM -3% | [9]; at 3.7 µM -8% | [9]; at 11.0 µM -1% | [9]; at 33.0 µM 3% | [9]; at 100.0 µM 56% | [10]; [17] 7% | [11]; at 1.2 µM -4% | [11]; at 3.7 µM -4% | [11]; [17] 3% | [11]; at 11.0 µM -5% | [11]; at 33.0 µM 7% | [11]; at 50.0 µM 56% | [11]; at 100.0 µM 50% | [12]; at 1.2 µM 1% | [12]; at 3.7 µM 3% | [12]; at 11.0 µM 9% | [12]; at 33.0 µM 52% | [13]; at 1.2 µM 4% | [13]; at 3.7 µM 3% | [13]; at 11.0 µM 9% | [13]; at 33.0 µM 38% | [14]; at 1.2 µM 2% | [14]; at 3.7 µM 10% | [14]; at 11.0 µM 16% | [14]; at 33.0 µM 58% | [15]; [17] 29% | [16]; at 1.2 µM 2% | [16]; at 3.7 µM 1% | [16]; at 11.0 µM 2% | [16]; at 33.0 µM 19% | [16]; at 100.0 µM 67%

O=C(/C=C(/c1ccccc1)N1CCCCC1)c1ccccc1
inactive: [1]; at 1.2 µM 0% | [1]; at 3.7 µM 3% | [1]; at 11.0 µM 5% | [1]; at 33.0 µM 13% | [2]; at 1.2 µM -1% | [2]; at 3.7 µM 4% | [2]; at 11.0 µM 1% | [2]; at 33.0 µM 9% | [3]; at 1.2 µM 3% | [3]; at 3.7 µM 16% | [3]; at 11.0 µM 42% | [3]; at 33.0 µM 43% | [3]; at 100.0 µM 31% | [4]; at 1.2 µM -3% | [4]; at 3.7 µM -2% | [4]; at 11.0 µM 0% | [4]; at 33.0 µM 10% | [5]; at 1.2 µM -1% | [5]; at 3.7 µM -1% | [5]; [17] 0% | [5]; at 11.0 µM 5% | [5]; at 33.0 µM 11% | [6]; at 1.2 µM -4% | [6]; at 3.7 µM -5% | [6]; [17] -12% | [6]; at 11.0 µM -3% | [6]; at 33.0 µM 7% | [6]; at 50.0 µM 53% | [7]; at 1.2 µM 3% | [7]; at 3.7 µM 6% | [7]; at 11.0 µM 9% | [7]; at 33.0 µM 30% | [8]; [17] 44% | [9]; at 1.2 µM -6% | [9]; at 3.7 µM -7% | [9]; at 11.0 µM -3% | [9]; at 33.0 µM -4% | [10]; [17] 14% | [10]; at 50.0 µM 46% | [11]; at 1.2 µM 2% | [11]; at 3.7 µM 3% | [11]; [17] 34% | [11]; at 11.0 µM 7% | [11]; at 33.0 µM 19% | [11]; at 50.0 µM 54.8% | [12]; at 1.2 µM -1% | [12]; at 3.7 µM 1% | [12]; at 11.0 µM 1% | [12]; at 33.0 µM 15% | [13]; at 1.2 µM -4% | [13]; at 3.7 µM -1% | [13]; at 11.0 µM -3% | [13]; at 33.0 µM 5% | [14]; at 1.2 µM -1% | [14]; at 3.7 µM -1% | [14]; at 11.0 µM 3% | [14]; at 33.0 µM 20% | [15]; [17] 55% | [16]; at 1.2 µM -2% | [16]; at 3.7 µM 1% | [16]; at 11.0 µM 3% | [16]; at 33.0 µM 9%
active: [1]; at 100.0 µM 98% | [2]; at 100.0 µM 94% | [4]; at 100.0 µM 87% | [5]; [18] 92% | [5]; at 50.0 µM 90.3% | [5]; at 100.0 µM 97% | [6]; [18] 84% | [6]; at 100.0 µM 82% | [7]; at 100.0 µM 98% | [8]; [18] 94% | [8]; at 50.0 µM 82.1% | [9]; at 100.0 µM 97% | [10]; [18] 79% | [11]; [18] 99% | [11]; at 100.0 µM 94% | [12]; at 100.0 µM 95% | [13]; at 100.0 µM 96% | [14]; at 100.0 µM 97% | [15]; [18] 99% | [15]; at 50.0 µM 89.3% | [16]; at 100.0 µM 97%

Reference: PubChem BioAssay (NCI)
